Common to all, as to test: PBM binding z-score (relative to random genomic background probes); higher = stronger binding; sequences stand for … in GC…GCGATTGACAGCGTAGAATGAAGG
In experiment [1] the test system is FXR:RXRa (NR concentration 270 nM, RXRa partner concentration 90 nM). Put shortly: (§1)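 Regression normalization was applied to scanned fluorescence from custom Agilent 4×180K protein-binding microarrays. Before scanning, arrays were incubated 1 h with ligand-free nuclear receptor dimers, and binding was detected with antibodies against each partner (one per run). Binding z-scores use the random background probes as reference.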

Experiment [2] concerns LXRa:RXRa (NR concentration 270 nM, RXRa partner concentration 90 nM). Put shortly: as §1
Experiment [3] concerns LXRa homodimer (NR concentration 270 nM). Put shortly: as §1
The test system of experiment [4] is LXRb:RXRa (NR concentration 270 nM, RXRa partner concentration 90 nM). The essentials: as §1
Experiment [5] relates to LXRb homodimer (NR concentration 270 nM). The essentials:
as §1

Experiment [6] relates to PPARa:RXRa (NR concentration 270 nM, RXRa partner concentration 90 nM). Put shortly:
as §1

Experiment [7] deals with PPARg:RXRa (NR concentration 180 nM, RXRa partner concentration 90 nM). The essentials:
as §1

The subject of experiment [8] is PPARg:RXRa 270nM:90nM, anti-RXR (NR concentration 270 nM, RXRa partner concentration 90 nM). Put shortly: as §1
The test system of experiment [9] is PPARg:RXRa 30nM:10nM, anti-RXR (NR concentration 30 nM, RXRa partner concentration 10 nM). The essentials: as §1
Experiment [10] has as its system PPARg:RXRa 90nM:30nM, anti-RXR (NR concentration 90 nM, RXRa partner concentration 30 nM). Put shortly: as §1
Experiment [11] concerns PPARg:RXRa DBDmut IVT, anti-RXR (DBD mutation: RXRa K156A/R161A, NR concentration 270 nM, RXRa partner concentration 90 nM). Put shortly:
as §1

The subject of experiment [12] is PPARg:RXRa IVT, anti-PPARg (NR concentration 270 nM, RXRa partner concentration 90 nM). Put shortly:
as §1

Experiment [13] relates to PPARg DBDmut:RXRa IVT, anti-PPARg (DBD mutation: PPARg1 K132A/R137A, NR concentration 270 nM, RXRa partner concentration 90 nM). The essentials: as §1
Experiment [14] deals with PPARg DBDmut IVT, anti-PPARg (DBD mutation: PPARg1 K132A/R137A, NR concentration 270 nM). The essentials: as §1
Experiment [15] deals with PPARg homodimer (NR concentration 180 nM). Put shortly: as §1
Experiment [16] concerns PXR:RXRa (NR concentration 270 nM, RXRa partner concentration 90 nM). Put shortly:
as §1

Experiment [17] concerns PXR homodimer (NR concentration 270 nM). The essentials: as §1
Experiment [18] concerns RARa:RXR (NR concentration 270 nM, RXRa partner concentration 90 nM). Put shortly:
as §1

Experiment [19] relates to RARa homodimer (NR concentration 270 nM). Put shortly: as §1
Experiment [20] concerns RARb:RXRa (NR concentration 270 nM, RXRa partner concentration 90 nM). Put shortly:
as §1

These results are taken from the supplement of paper PMC6555819.

Take CCAACTGGGGCATAAGGTTACCATAAGCCAGCCC: the PBM binding z-score in [1] is 0.142; in [2], 1.69; in [3], -0.161; in [4], 0.858; in [5], -1.05; in experiment [6], 2.56. The PBM binding z-score stood at 3.63 in experiment [7]; 3.93 in experiment [8]; 1.9 in [9]; 3.24 in experiment [10]; 4.69 in experiment [11]; 5.04 in experiment [12]. The PBM binding z-score was 0.045 in [13]; -0.438 in [14]; 0.423 in [15]; 0.561 in [16]; -0.309 in [17]; 1.32 in experiment [18]. Also, the PBM binding z-score in experiment [19] was 0.288; in experiment [20], 1.6.

Regarding GCGTCTGGGGCAAAGCAGGTTACCATAAGGTTGG, the PBM binding z-score in [1] is 0.56; in [2], 0.162; in [3], -0.429; in experiment [4] it was 0.26; in experiment [5], -0.82; in experiment [6], 1.26. Also, the PBM binding z-score in experiment [7] is 0.532; in [8], 0.46; in [9], -0.355; in experiment [10] it was 0.0417; in experiment [11], 3.3; in experiment [12], 2.33. Further, the PBM binding z-score was -0.833 in [13]; -1.14 in [14]; 0.154 in [15]; 0.372 in experiment [16]; -0.589 in experiment [17]; 0.843 in [18]. The PBM binding z-score in experiment [19] is -1.37; in experiment [20], 1.17.

As to AATACAGGGTCACTAGGCCATAGTAGGTACGAAT, the PBM binding z-score in experiment [1] came out at 5.83; in experiment [2], 4.98; in experiment [3], 1.02; in [4] it was 4; in experiment [5], 0.913; in experiment [6], 6.01. Moreover, the PBM binding z-score in experiment [7] is 8.68; in experiment [8], 6.76; in [9], 3.65; in [10] it was 5.88; in [11] it was 4.35; in [12], 6.47. Moreover, the PBM binding z-score in experiment [13] was found to be 2.07; in [14], 1.76; in experiment [15], 2.21; in experiment [16], 3.31; in experiment [17] it was 0.565; in experiment [18], 4.46. The figures for the PBM binding z-score in [19] and in experiment [20] were 0.595 and 4.11, respectively.

With CAAACTAGGCCACAGAGGTCAAAGTCCGTGCGTA, the PBM binding z-score was 5.06 in experiment [1]; 5.36 in experiment [2]; 5.33 in experiment [3]; 5.13 in experiment [4]; 0.98 in experiment [5]; 5.87 in [6]. Also, the PBM binding z-score in experiment [7] is 7.19; in experiment [8], 6.39; in experiment [9] it was 4.5; in experiment [10], 5.82; in experiment [11] it was 7.36; in [12], 7.37. Moreover, the PBM binding z-score is 2.08 in [13]; 0.00435 in experiment [14]; 3.3 in [15]; 5.81 in experiment [16]; 4.73 in experiment [17]; 6.18 in experiment [18]. Also, the results for the PBM binding z-score in experiment [19] and in experiment [20] were 0.998 and 4.29, respectively.

Regarding CCATACGGGTCACTGACAGGTTATAGCATTTGGA, the PBM binding z-score was 4.49 in experiment [1]; 4.04 in experiment [2]; 0.394 in experiment [3]; 3.31 in experiment [4]; 0.0673 in [5]; 4.83 in experiment [6]. The PBM binding z-score in [7] was 3.92; in experiment [8] it was 3.76; in [9], 1.43; in experiment [10] it was 2.41; in [11], 2.31; in [12], 3.21. Besides, the PBM binding z-score was 0.442 in experiment [13]; 0.0659 in experiment [14]; 2.58 in experiment [15]; 3.55 in experiment [16]; 0.194 in [17]; 4.58 in [18]. In addition, the values for the PBM binding z-score in experiment [19] and in [20] were 1.68 and 3.81, respectively.

In the case of GCGACTGGGGCAAAGCAGGTTACCTTAAGGTTGG, the PBM binding z-score is 0.232 in [1]; 0.16 in experiment [2]; -0.422 in experiment [3]; 0.247 in experiment [4]; -0.607 in [5]; 1.31 in [6]. The PBM binding z-score in [7] is 0.947; in [8], 1.35; in experiment [9], -0.661; in experiment [10] it was 0.437; in [11] it was 4.98; in [12], 3.47. In addition, the PBM binding z-score in experiment [13] is -0.487; in experiment [14] it was -1.22; in experiment [15], -0.599; in experiment [16], 0.288; in [17], -0.563; in experiment [18], 0.523. Further, the figures for the PBM binding z-score in [19] and in experiment [20] were -0.791 and 0.877, respectively.

GCTTTTAGTTGAAAGGGCAACCGAATGATTCTCG: the PBM binding z-score in experiment [1] was 0.288; in [2], 0.561; in [3] it was -0.0833; in experiment [4], 0.53; in [5], 0.106; in [6], 2.2. Moreover, the PBM binding z-score in experiment [7] was 2.24; in experiment [8], 4.03; in experiment [9], 1.85; in experiment [10] it was 3.97; in [11] it was 0.524; in experiment [12], 0.732. The PBM binding z-score in experiment [13] was 0.316; in [14] it was 0.582; in experiment [15] it was 0.658; in experiment [16] it was 0.695; in experiment [17], -0.255; in experiment [18] it was 0.953. For the same sequence, the PBM binding z-score in experiment [19] was -0.0621; in experiment [20], 2.16.
